{"source": "PubChem BioAssay (NCI)", "note": "Compounds without any hit were thinned out: in the full panel of roughly 83,000, 20% have a hit.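 Cells were grown in 96-well plates and exposed to the test compound at a single concentration for 48 hours; results are reported as percent growth, with values below 10 considered active.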 The source made the active and inactive calls.", "data": [{"system": "RPMI-8226 leukemia", "assay": "NCI-60 one-dose screen, 48 h (100 = growth as untreated, 0 = no growth, -100 = all killed)", "conditions": "10 µM", "values": [{"smiles": "c1ccc([C@H]2CN3CCSC3=N2)cc1", "growth": "110% (inactive)"}, {"smiles": "NC(=O)SCC(=O)Nc1ccc(S(N)(=O)=O)cc1", "growth": "108% (inactive)"}, {"smiles": "Cc1nc2ccc(CN(C)c3ccc(C(=O)N[C@@H](CCC(=O)O)C(=O)O)s3)cc2c(=O)[nH]1", "growth": "56.6% (inactive)"}, {"smiles": "COc1ccc(OC)c(/C=C/c2nc(SCc3ccccc3)n(-c3ccc(Cl)cc3)n2)c1", "growth": "42.5% (inactive)"}, {"smiles": "COc1cc(Cc2cc(-c3ccc(Cl)cc3)n[nH]c2=O)ccc1O", "growth": "47.9% (inactive)"}, {"smiles": "CN(C)C(=S)N/N=C\\C=N/NC(=S)N(C)C", "growth": "0.534% (active)"}, {"smiles": "COc1ccc(N=C2C(=Nc3ccc(OC)cc3)N(c3ccc(N(C)C)cc3)C(=S)N2c2ccc(OC)cc2)cc1", "growth": "-12.4% (active)"}, {"smiles": "COC(=O)[C@@H]1[C@H](O)[C@H](C)[C@H](O)[C@@](C)(O)/C=C\\C=C(C)C(=O)Nc2c(C)c(OC(C)=O)c3c(c2O)C(=O)C(C)=C2OCOC(=C23)C(C)=C[C@@](C)(O)[C@H](O)[C@@H](C)[C@H]1OC(C)=O", "growth": "-13.2% (active)"}, {"smiles": "COc1cccc(C2C3=C(COC3=O)N(CCO)c3cc(OC)ccc32)c1", "note": "(stereo unspecified)", "growth": "20.6% (inactive)"}, {"smiles": "CCc1ccc2c(c1)N(CCO)C1=C(C(=O)OC1)C2c1ccccc1", "note": "(stereo unspecified)", "growth": "101% (inactive)"}, {"smiles": "COc1ccc(N2C(=O)C3c4[nH]c5ccc(OCc6ccccc6)cc5c4C4CCC(C(C)C)CC4C3C2=O)cc1", "note": "(stereo unspecified)", "growth": "86.9% (inactive)"}, {"smiles": "CCN(CC)CCNC(=O)c1ccc(NC(C)=O)cc1", "growth": "112% (inactive)"}, {"smiles": "CCOC(=O)C1CCc2c(ccc3ccccc23)N1CCC#N", "note": "(stereo unspecified)", "growth": "104% (inactive)"}, {"smiles": "CN(C)CCN1C(=O)c2cccc3cc(N)cc(c23)C1=O", "growth": "1.78% (active)"}, {"smiles": "COc1ccc2c(c1)nc(N)c1c3cccnc3cn21", "growth": "34.3% (inactive)"}, {"smiles": "CN1CC[C@@H](c2c(O)cc(O)c3c(=O)cc(-c4ccccc4Cl)oc23)[C@@H](O)C1", "growth": "-32.3% (active)"}, {"smiles": "CCCC1(CC(=O)O)OCCc2c1[nH]c1ccccc21", "note": "(stereo unspecified)", "growth": "99.9% (inactive)"}, {"smiles": "C=C(Cl)[C@@](Cl)(CBr)CC[C@@H](Br)C(C)(C)Cl", "growth": "-59.4% (active)"}, {"smiles": "CC[C@H](C)C(=O)O[C@H]1CCC=C2C=C[C@H](C)C(CCC3C[C@@H](O)CC(=O)O3)[C@H]21", "note": "(stereo partly specified)", "growth": "96.8% (inactive)"}, {"smiles": "Cc1cccc2c(NCCN(C)C)c3cccc(C(=O)NCCN(C)C)c3nc12", "growth": "-34.6% (active)"}, {"smiles": "O=C(CCCCCCC(=O)Nc1cccnc1)NO", "growth": "-14.9% (active)"}, {"smiles": "O=C1OCC2=C1C(c1cccc(Br)c1)c1cc3c(cc1N2CCO)CCC3", "note": "(stereo unspecified)", "growth": "19% (inactive)"}, {"smiles": "O=C(CNC(=O)OCc1ccccc1)NCC(=O)Oc1ccc([N+](=O)[O-])cc1", "growth": "112% (inactive)"}, {"smiles": "CC(C)C[C@H](NC(=O)[C@H](Cc1cccc2ccccc12)NS(=O)(=O)c1cccc2cccnc12)B(O)O", "growth": "-36.7% (active)"}, {"smiles": "Cc1cc(C)c(NC(=O)c2sc3nc4c(cc3c2N)C(=O)CCC4)c(C)c1", "growth": "31.8% (inactive)"}, {"smiles": "CCOCCOCCOCCOCCOCCOCCOCCOCCOCCO", "note": "(tested in a mixture with another compound)", "growth": "-33.3% (active)"}, {"smiles": "COc1cc(OC)cc(-c2cncn2-c2ccc(-c3nc4cc(OC)cc(OC)c4s3)cc2)c1", "growth": "44.6% (inactive)"}, {"smiles": "COc1ccc(OC)c2c1C(=O)CC2C", "note": "(stereo unspecified)", "growth": "106% (inactive)"}, {"smiles": "Nc1ncn(C2OC(CO)C(O)C2O)c(=O)n1", "note": "(stereo unspecified)", "growth": "-25.4% (active)"}, {"smiles": "N#Cc1c(C#N)c(SSc2c(C#N)c(C#N)c(N)n2-c2ccccc2)n(-c2ccccc2)c1N", "growth": "125% (inactive)"}, {"smiles": "CCCCCCCCCCCCCCCCCCOCC(COCCOCC[N+]1(CCCCCC(=O)[O-])CCCC1)Oc1ncccn1", "note": "(stereo unspecified)", "growth": "2.22% (active)"}, {"smiles": "C=C(NC(=O)C(=C)NC(=O)c1csc(C2=NC3c4csc(n4)C4NC(=O)c5csc(n5)C(C(C)(O)C(C)O)NC(=O)C5CSC(=N5)/C(=C/C)NC(=O)C(C(C)O)NC(=O)c5csc(n5)C3(CC2)NC(=O)C(C)NC(=O)C(=C)NC(=O)C(=C)NC(=O)C(C(C)C)NC2C=Cc3c(C(C)O)cc(nc3C2O)C(=O)OC4C)n1)C(N)=O", "note": "(stereo unspecified)", "growth": "-37.1% (active)"}, {"smiles": "O=C1ON=[N+](c2ccc(Cc3ccc([N+]4=NOC(=O)C4CN4CCOCC4)cc3)cc2)C1CN1CCOCC1", "note": "(stereo unspecified)", "growth": "60.5% (inactive)"}, {"smiles": "C/C(=N\\Nc1nc2ccccc2s1)c1ccncn1", "growth": "-26.4% (active)"}]}, {"system": "OVCAR-8 ovarian", "assay": "NCI-60 one-dose screen, 48 h (100 = growth as untreated, 0 = no growth, -100 = all killed)", "conditions": "10 µM", "values": [{"smiles": "NC(=O)SCC(=O)Nc1ccc(S(N)(=O)=O)cc1", "growth": "104% (inactive)"}, {"smiles": "COc1ccc(OC)c(/C=C/c2nc(SCc3ccccc3)n(-c3ccc(Cl)cc3)n2)c1", "growth": "83.6% (inactive)"}, {"smiles": "COc1cc(Cc2cc(-c3ccc(Cl)cc3)n[nH]c2=O)ccc1O", "growth": "92.6% (inactive)"}, {"smiles": "CO/N=C(/C(=O)NC1C(=O)N2C(C(=O)O)=C(COC(N)=O)CSC12)c1ccco1", "note": "(stereo unspecified)", "growth": "108% (inactive)"}, {"smiles": "CCN(CC)CCNC(=O)c1ccc(NC(C)=O)cc1", "growth": "106% (inactive)"}, {"smiles": "CCOC(=O)C1CCc2c(ccc3ccccc23)N1CCC#N", "note": "(stereo unspecified)", "growth": "107% (inactive)"}, {"smiles": "COc1ccc2c(c1)nc(N)c1c3cccnc3cn21", "growth": "4.95% (active)"}, {"smiles": "O=C(/C=C/c1cc2ccccc2[nH]c1=O)c1ccc2c(c1)OCO2", "growth": "96.1% (inactive)"}, {"smiles": "CC[C@H](C)C(=O)O[C@H]1CCC=C2C=C[C@H](C)C(CCC3C[C@@H](O)CC(=O)O3)[C@H]21", "note": "(stereo partly specified)", "growth": "45.2% (inactive)"}, {"smiles": "CC1CN(Cc2ccccc2)C(=O)NC1=O", "note": "(stereo unspecified)", "growth": "103% (inactive)"}, {"smiles": "Cc1cc(C)c(NC(=O)c2sc3nc4c(cc3c2N)C(=O)CCC4)c(C)c1", "growth": "45.6% (inactive)"}, {"smiles": "COc1cc(NC(=O)CSc2nc3ccccc3c(=O)n2CCc2ccccc2)cc(OC)c1OC", "growth": "30% (inactive)"}, {"smiles": "CCOCCOCCOCCOCCOCCOCCOCCOCCOCCO", "note": "(tested in a mixture with another compound)", "growth": "5.89% (active)"}, {"smiles": "COc1cc(OC)cc(-c2cncn2-c2ccc(-c3nc4cc(OC)cc(OC)c4s3)cc2)c1", "growth": "80.7% (inactive)"}, {"smiles": "COc1ccc(OC)c2c1C(=O)CC2C", "note": "(stereo unspecified)", "growth": "105% (inactive)"}, {"smiles": "O=C1NC(=O)N(Cc2ccccc2)CC1Br", "note": "(stereo unspecified)", "growth": "61.9% (inactive)"}, {"smiles": "O=C1ON=[N+](c2ccc(Cc3ccc([N+]4=NOC(=O)C4CN4CCOCC4)cc3)cc2)C1CN1CCOCC1", "note": "(stereo unspecified)", "growth": "80.9% (inactive)"}]}]}
